Tests used:
Assay in all cases: log2 ratio of Biotin-Ahx-Ub-VS probe labelling (fragment/DMSO); higher = less target engagement (more negative = stronger competition), active = hit call of the paper (q ≤ 0.05, log2 ratio ≤ -1)
Conditions in all cases: compound concentration: 200 uM; treatment time: 3 h
USP42 = molecular target: T1, USP42 (UniProt Q9H9J4)
T1 sequence (whole entry): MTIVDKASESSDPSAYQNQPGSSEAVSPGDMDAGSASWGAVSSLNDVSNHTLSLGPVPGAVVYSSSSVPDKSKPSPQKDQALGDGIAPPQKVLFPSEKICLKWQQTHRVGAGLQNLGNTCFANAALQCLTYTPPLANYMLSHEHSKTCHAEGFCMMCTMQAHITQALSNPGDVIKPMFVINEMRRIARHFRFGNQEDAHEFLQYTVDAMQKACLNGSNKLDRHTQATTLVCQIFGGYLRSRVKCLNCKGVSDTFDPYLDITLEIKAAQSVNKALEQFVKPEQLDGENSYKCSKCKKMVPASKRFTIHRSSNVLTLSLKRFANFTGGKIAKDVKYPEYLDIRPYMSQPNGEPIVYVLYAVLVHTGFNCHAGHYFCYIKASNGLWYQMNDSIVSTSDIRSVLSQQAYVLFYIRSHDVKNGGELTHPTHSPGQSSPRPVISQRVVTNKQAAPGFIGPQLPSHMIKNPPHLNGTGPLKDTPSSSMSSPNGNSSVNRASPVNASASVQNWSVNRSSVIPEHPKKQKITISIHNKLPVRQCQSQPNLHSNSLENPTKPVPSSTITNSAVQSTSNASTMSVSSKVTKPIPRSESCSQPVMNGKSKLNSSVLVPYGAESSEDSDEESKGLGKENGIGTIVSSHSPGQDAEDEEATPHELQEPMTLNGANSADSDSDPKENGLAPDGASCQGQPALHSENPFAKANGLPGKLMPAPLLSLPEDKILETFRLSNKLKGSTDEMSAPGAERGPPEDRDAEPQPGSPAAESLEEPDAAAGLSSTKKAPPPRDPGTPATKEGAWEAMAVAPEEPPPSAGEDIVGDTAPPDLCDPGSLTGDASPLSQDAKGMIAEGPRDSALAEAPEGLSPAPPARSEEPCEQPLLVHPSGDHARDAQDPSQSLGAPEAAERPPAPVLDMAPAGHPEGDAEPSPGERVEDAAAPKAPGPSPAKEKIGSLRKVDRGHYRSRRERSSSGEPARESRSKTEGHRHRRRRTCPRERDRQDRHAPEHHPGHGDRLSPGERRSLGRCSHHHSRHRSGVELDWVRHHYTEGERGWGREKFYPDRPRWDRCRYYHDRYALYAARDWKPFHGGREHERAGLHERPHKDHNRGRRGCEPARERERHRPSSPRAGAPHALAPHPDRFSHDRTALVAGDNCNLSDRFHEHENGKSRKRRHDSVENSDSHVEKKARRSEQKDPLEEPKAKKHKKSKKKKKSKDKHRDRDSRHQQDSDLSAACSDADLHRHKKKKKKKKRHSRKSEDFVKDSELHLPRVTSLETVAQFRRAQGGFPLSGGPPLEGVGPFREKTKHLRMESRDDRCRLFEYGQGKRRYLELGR
In short: (§1)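 Labelled DUBs were enriched with NeutrAvidin, digested with LysC and trypsin, and run by diaPASEF LC-MS/MS. The labelling used Biotin-Ahx-Ub-VS at 0.5 µM final for 1 h on HEK293T lysate (495 µg per sample) previously treated in triplicate with fragment at 200 µM or vehicle for 3 h. Values are average log2 fragment/vehicle ratios by unpaired t-test on global-median-normalised Spectronaut quantities of proteins with ≥2 unique peptides.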

USP46 = USP46 (UniProt P62068)
In short: as §1

USP47 = molecular target: T2, USP47 (UniProt Q96K76)
T2 sequence (whole entry): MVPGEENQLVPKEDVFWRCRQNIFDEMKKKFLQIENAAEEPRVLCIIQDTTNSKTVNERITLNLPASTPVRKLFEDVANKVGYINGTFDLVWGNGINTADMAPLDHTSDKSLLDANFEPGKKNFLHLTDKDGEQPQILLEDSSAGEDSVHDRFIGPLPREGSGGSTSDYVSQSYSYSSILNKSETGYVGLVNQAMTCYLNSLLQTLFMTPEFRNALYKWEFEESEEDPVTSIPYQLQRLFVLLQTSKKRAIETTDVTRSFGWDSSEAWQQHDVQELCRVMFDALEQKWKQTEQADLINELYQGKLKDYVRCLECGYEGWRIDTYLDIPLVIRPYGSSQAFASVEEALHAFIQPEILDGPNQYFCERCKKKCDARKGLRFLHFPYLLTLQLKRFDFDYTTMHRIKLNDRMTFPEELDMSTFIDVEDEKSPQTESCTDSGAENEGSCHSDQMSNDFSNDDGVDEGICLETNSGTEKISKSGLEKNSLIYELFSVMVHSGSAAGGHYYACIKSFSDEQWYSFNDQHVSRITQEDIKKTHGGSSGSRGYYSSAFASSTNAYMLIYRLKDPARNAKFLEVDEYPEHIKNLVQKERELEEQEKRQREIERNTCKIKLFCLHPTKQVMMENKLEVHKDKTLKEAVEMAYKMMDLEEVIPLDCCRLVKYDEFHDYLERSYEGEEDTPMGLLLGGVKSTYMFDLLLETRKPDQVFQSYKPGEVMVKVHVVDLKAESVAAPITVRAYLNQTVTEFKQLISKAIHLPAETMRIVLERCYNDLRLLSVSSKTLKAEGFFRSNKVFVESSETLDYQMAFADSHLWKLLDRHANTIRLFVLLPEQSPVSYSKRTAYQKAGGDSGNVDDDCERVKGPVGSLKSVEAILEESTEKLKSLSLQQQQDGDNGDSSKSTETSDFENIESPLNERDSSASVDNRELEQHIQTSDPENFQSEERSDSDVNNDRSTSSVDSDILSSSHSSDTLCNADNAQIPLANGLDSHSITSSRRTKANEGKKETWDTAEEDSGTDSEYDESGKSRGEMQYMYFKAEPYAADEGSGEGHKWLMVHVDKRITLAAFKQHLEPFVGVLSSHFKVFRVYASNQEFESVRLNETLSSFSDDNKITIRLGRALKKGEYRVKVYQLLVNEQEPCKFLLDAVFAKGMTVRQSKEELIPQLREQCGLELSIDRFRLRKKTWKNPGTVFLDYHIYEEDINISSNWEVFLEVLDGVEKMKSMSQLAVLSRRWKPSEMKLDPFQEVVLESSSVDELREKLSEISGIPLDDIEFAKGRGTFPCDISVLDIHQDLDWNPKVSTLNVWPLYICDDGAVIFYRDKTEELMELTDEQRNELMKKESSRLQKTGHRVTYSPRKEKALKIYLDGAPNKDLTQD
In short: as §1

USP48 = molecular target: T3, USP48 (UniProt Q86UV5)
T3 sequence (whole entry): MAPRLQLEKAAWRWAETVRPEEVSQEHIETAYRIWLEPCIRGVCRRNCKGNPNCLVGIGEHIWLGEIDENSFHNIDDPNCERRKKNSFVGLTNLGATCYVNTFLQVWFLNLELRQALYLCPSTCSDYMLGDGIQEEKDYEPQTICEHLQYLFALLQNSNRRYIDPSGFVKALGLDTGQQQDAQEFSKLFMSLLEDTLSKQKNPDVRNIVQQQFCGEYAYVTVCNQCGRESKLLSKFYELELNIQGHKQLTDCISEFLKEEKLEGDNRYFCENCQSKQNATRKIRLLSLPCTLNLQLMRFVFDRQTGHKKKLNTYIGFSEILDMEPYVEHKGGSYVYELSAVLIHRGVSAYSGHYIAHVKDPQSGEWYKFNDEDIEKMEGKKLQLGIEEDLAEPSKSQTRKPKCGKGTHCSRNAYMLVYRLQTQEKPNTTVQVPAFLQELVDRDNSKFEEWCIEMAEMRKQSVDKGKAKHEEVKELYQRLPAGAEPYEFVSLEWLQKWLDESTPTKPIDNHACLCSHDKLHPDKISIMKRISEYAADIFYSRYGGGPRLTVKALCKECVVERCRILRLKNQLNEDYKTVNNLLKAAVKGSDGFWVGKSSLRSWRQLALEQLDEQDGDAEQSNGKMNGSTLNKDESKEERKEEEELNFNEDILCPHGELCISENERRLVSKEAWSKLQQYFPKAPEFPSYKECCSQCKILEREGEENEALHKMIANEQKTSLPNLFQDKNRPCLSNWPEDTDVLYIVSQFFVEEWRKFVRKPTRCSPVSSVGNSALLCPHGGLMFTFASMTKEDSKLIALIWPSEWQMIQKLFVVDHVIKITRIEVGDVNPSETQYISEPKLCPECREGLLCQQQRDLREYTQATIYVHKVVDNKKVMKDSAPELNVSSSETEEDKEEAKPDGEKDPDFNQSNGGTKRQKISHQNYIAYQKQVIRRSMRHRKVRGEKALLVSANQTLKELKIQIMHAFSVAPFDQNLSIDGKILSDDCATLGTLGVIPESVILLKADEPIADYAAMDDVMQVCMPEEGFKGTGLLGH
In short: as §1

USP5 = molecular target: T4, USP5 (UniProt P45974)
T4 sequence (whole entry): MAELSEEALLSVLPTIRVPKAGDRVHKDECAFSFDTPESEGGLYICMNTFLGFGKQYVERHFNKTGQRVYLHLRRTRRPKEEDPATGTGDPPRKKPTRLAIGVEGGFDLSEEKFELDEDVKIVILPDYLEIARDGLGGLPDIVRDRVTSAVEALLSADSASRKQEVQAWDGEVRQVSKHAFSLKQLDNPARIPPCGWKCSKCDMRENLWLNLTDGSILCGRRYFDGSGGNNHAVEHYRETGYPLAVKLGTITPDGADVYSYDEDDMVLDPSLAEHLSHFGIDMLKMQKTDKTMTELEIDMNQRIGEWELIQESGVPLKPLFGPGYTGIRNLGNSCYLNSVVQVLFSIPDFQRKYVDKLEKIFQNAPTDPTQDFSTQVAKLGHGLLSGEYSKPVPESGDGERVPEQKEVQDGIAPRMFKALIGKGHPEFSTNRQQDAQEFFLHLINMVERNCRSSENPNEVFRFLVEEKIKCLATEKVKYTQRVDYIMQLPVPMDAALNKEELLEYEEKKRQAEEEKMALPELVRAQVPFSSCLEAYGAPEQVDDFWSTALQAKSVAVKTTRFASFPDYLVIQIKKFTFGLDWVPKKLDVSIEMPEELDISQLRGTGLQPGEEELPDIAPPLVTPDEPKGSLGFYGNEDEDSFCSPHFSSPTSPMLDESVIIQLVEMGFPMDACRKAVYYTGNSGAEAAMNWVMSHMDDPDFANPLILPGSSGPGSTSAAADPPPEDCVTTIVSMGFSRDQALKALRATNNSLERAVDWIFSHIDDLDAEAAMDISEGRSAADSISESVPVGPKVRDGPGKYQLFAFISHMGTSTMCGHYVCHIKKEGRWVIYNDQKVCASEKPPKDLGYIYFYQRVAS
In short: as §1

USP54 = USP54 (UniProt Q70EL1)
In short: as §1

USP7 = USP7 (UniProt Q93009)
In short: as §1

USP8 = molecular target: T5, USP8 (UniProt P40818)
T5 sequence (whole entry): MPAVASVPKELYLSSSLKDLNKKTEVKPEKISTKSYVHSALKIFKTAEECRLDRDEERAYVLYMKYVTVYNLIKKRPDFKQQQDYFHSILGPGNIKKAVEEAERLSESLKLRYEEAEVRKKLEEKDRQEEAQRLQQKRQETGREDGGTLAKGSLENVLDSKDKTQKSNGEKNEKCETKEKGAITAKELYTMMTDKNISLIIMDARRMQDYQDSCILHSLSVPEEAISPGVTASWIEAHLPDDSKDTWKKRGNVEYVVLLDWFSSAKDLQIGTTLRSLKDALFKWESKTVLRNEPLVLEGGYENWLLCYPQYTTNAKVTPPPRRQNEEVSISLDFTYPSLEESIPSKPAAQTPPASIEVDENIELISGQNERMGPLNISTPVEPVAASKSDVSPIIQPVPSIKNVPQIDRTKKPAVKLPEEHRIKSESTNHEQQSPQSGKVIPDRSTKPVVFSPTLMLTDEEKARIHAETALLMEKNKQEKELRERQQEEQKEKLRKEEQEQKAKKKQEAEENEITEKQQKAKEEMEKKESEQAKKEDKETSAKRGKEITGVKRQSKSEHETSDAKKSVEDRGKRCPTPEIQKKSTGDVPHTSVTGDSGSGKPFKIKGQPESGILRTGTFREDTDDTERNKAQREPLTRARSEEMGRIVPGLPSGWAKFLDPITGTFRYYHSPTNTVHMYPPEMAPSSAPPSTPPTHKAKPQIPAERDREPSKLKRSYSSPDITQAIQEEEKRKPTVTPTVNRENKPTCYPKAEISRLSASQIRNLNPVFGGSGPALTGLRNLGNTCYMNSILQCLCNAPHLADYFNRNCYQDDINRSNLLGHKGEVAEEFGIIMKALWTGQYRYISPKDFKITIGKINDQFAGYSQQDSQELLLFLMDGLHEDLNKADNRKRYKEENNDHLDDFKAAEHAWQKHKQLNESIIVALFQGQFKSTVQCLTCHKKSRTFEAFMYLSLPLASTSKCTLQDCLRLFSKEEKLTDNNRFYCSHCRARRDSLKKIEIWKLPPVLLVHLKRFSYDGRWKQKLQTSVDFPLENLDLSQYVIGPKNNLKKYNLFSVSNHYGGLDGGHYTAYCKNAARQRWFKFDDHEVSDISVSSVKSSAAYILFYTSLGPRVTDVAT
In short: as §1

USP9X = USP9X (UniProt Q93008)
In short: as §1

UniProt O00487 = molecular target: UniProt O00487
In short: as §1

Measured: log2 ratio of Biotin-Ahx-Ub-VS probe labelling

Chain of USP9X (Q93008 whole entry): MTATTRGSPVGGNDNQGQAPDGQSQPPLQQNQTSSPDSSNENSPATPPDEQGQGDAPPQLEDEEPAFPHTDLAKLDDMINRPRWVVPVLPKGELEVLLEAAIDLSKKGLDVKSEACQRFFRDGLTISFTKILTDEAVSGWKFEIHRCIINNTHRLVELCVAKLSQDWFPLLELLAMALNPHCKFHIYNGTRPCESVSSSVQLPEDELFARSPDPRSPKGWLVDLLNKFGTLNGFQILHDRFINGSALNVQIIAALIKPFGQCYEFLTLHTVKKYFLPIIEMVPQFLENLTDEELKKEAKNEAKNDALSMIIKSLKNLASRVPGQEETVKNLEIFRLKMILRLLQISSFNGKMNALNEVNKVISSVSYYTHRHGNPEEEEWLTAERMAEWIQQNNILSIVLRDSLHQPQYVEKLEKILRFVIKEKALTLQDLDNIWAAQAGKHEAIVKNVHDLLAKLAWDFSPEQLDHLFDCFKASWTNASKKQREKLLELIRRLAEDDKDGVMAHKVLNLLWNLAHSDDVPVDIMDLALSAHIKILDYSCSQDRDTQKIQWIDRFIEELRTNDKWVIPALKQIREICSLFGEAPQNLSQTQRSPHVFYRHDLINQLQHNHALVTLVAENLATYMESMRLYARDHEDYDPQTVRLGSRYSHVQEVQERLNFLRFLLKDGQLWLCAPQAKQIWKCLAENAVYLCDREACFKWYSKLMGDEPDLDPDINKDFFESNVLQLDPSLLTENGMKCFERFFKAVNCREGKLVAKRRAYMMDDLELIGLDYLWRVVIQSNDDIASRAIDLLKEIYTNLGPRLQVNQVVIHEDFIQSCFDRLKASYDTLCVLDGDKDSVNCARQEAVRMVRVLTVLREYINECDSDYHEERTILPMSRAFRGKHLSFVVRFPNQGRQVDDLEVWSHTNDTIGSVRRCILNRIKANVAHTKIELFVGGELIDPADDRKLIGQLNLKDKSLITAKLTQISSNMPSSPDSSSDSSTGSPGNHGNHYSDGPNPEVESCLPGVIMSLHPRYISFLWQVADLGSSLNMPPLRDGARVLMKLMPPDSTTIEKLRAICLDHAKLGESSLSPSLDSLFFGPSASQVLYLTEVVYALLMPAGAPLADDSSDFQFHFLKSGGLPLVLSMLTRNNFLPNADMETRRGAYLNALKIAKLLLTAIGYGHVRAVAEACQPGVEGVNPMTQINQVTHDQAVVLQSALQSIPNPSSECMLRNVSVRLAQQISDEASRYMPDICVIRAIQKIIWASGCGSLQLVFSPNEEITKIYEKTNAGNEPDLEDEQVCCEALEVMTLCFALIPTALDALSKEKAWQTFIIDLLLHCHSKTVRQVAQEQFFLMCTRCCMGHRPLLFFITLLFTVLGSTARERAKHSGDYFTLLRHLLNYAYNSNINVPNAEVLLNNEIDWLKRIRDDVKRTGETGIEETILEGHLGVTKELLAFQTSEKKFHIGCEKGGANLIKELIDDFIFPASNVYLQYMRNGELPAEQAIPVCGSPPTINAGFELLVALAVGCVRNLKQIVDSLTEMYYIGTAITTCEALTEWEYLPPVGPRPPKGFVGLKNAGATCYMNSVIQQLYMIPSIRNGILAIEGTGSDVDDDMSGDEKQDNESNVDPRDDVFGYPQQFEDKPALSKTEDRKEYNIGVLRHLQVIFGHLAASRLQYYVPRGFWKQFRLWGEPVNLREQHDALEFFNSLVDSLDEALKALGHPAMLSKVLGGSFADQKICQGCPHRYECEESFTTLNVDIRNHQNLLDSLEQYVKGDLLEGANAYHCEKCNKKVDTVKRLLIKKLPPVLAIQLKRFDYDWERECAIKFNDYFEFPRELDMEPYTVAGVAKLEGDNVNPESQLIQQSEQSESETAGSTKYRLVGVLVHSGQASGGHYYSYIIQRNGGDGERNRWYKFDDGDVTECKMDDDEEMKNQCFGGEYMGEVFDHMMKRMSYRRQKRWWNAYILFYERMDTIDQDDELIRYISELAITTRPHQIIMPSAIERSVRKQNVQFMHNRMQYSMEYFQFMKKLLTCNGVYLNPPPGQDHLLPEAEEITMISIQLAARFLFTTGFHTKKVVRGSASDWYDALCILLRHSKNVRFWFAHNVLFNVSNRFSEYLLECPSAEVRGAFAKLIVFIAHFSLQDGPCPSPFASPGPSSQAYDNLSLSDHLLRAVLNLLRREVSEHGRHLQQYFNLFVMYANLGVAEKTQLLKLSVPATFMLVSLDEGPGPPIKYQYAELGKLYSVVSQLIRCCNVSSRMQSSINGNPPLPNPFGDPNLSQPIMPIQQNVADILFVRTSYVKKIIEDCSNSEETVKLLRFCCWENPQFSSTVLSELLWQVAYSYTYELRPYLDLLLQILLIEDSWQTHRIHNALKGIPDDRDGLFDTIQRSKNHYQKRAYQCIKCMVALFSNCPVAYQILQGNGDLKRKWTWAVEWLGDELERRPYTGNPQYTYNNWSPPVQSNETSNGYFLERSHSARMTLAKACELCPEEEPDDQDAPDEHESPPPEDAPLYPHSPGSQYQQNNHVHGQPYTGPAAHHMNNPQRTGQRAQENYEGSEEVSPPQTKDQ
Chain of USP46 (P62068 whole entry): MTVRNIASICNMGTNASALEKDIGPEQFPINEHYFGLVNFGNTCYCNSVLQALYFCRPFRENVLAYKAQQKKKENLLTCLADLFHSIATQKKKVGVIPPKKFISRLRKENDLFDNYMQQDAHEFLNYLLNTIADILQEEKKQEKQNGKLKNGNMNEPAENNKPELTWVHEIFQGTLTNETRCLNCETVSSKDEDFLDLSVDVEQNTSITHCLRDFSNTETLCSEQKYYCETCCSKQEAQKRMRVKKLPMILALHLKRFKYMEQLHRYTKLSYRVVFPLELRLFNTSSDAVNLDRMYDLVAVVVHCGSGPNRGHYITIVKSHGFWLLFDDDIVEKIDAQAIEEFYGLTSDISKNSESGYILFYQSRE
Chain of USP54 (Q70EL1 whole entry): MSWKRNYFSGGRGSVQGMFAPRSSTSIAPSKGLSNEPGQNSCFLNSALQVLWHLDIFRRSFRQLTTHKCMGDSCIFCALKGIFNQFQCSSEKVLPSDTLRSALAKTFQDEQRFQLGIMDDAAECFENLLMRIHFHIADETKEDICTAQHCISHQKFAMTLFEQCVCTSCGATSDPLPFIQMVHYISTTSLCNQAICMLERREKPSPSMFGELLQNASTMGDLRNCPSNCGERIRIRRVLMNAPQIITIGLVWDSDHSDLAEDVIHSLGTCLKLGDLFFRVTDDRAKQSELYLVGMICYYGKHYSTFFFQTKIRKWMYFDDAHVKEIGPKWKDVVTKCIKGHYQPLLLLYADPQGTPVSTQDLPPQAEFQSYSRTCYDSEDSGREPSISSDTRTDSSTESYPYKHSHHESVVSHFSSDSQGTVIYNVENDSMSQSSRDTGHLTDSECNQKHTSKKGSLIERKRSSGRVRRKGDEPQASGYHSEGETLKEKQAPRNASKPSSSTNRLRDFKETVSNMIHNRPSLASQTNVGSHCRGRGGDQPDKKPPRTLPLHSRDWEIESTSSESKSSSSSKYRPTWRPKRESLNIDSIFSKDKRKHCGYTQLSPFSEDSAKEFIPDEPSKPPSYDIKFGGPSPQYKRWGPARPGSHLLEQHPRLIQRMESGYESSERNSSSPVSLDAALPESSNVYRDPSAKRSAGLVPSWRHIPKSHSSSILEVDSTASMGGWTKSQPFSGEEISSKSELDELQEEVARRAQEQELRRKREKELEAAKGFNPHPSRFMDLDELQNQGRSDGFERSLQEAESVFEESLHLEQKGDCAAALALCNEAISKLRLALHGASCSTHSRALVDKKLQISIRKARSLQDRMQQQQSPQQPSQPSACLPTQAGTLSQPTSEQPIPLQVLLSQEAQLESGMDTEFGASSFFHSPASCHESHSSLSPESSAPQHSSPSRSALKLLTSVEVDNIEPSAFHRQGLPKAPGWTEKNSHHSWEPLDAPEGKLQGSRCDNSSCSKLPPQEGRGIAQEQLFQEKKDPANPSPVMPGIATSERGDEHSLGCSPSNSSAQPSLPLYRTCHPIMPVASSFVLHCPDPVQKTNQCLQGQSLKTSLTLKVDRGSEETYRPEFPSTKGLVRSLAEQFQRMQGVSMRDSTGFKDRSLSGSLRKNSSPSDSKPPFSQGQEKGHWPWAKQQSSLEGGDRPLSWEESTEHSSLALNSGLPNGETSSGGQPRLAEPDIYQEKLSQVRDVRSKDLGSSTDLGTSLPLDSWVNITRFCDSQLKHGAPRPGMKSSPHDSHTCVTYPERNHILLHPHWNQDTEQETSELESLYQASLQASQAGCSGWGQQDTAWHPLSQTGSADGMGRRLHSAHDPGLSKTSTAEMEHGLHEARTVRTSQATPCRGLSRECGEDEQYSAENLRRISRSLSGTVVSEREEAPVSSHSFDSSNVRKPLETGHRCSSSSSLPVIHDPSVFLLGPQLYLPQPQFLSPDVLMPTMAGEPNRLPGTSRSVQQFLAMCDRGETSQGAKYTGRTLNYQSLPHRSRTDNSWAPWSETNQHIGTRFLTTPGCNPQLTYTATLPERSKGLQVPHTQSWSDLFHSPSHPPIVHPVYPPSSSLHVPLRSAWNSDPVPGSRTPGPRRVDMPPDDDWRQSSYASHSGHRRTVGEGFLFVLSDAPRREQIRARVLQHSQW
Chain of UniProt O00487 (O00487 whole entry): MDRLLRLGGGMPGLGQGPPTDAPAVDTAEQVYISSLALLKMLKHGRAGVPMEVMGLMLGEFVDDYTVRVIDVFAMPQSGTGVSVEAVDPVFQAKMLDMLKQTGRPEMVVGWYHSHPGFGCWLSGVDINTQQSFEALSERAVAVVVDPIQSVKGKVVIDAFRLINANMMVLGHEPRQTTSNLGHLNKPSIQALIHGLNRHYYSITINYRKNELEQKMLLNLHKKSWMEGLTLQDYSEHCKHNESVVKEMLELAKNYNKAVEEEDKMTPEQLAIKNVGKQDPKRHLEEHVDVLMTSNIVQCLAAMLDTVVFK

Cc1c(NC(=O)CCl)c(=O)n(-c2ccccc2)n1C
inactive: USP42 0.238 | USP46 0.0574 | USP47 -0.882 | USP48 -0.0273 | USP5 -0.287 | USP54 0.0174 | USP7 -0.431 | USP8 0.0124 | USP9X 0.00112 | UniProt O00487 -0.111

From the supplement of paper PMC11732987, “Enantioselective OTUD7B fragment discovery through chemoproteomics screening and high-throughput optimisation” (Communications Chemistry, 2025)
